Source: PubChem (National Center for Advancing Translational Sciences (NCATS))
Cruzain inh Det: inhibitors of Trypanosoma cruzi cruzain with detergent | P25779 | purified cruzain, Z-FR-AMC fluorescence, 0.01% Triton | Potency, µM, inactives show max response, negative = inhibition, most hits filed as inhibitors | hit rate 0.43% among 200,000 | AID 1478;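 also: plate controls were neutral wells for no effect and buffer without enzyme for full effect; nearly all actives have a fitted effect of over 40% in size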
Target sequence (P25779 123-467 limits assumed): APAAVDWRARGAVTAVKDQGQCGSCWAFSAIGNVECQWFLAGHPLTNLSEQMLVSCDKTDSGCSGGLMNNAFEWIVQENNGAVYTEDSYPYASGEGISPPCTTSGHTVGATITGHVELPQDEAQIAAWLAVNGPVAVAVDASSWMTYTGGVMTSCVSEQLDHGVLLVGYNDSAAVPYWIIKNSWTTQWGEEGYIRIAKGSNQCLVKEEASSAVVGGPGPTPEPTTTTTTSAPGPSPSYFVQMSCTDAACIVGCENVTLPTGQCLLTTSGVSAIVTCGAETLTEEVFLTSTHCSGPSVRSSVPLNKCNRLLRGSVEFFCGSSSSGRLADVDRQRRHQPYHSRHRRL
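In this qHTS format, compounds are incubated with 1.5 nM cruzain for 15 min at room temperature before 2 uM Z-FR-AMC is added. Release of AMC is followed at 360/450 nm, and progress is taken as the 60 s fluorescence difference.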
Cruzain noTriton: cruzain (T. cruzi) inhibition without detergent; hit rate 2.3% among 200,000; AID 1476; purified cruzain, Z-FR-AMC fluorescence, no detergent; Potency, µM, without a hit: max response, negative = inhibition, hits mostly inhibitors; P25779;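 also: plate controls were enzyme without inhibitor for no effect and buffer without enzyme for full effect; nearly all actives have a fitted effect of over 40% in size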
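Detergent-free condition (0.00005% Triton X-100) in acetate buffer pH 5.5 with DTT. 1.5 nM enzyme and compound were pre-mixed 15 min, then 2 uM Z-FR-AMC substrate added; reaction progress from fluorescence change between first and third reads (60 s).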
* hit, by the source's call. Hits are enriched below; roughly 2.5% of the tested compounds scored in any of these assays. Calls follow the shape of the dose curve; as a rule, active = well fitted curve in the direction sought with a large enough effect; inconclusive = small, poorly fitted or top-dose-only effect, or another doubt; inactive = no such curve, though single readings can be large; an effect the other way counts as inactive or inconclusive. Potency is read from the fitted curve at half-maximal effect.

What do the screens show for `O=C(Nc1nc2ccccc2s1)c1ccc(Cl)s1`?
Cruzain inh Det: -0.1%; Cruzain noTriton: inconclusive

Results for O=C(Nc1nc(-c2ccc3c(c2)OCO3)cs1)C1COc2ccccc2O1 (stereo unspecified) ?
Cruzain inh Det: -8.3%; Cruzain noTriton: inconclusive

How did O=C(CN1CCOCC1)Nc1nc(-c2ccc3c(c2)CCN3S(=O)(=O)c2ccccc2)cs1 do in these assays?
Cruzain inh Det: -1.1%; Cruzain noTriton: inconclusive

How did O=C(CCN1C(=O)/C(=C/c2ccc3c(c2)OCO3)SC1=S)Nc1ccccc1 do in these assays?
Cruzain inh Det: -5.3%; Cruzain noTriton: 7.94µM*

How did CCCCNC(=O)CSc1nc2ccccc2c(=O)n1Cc1ccc2c(c1)OCO2 do in these assays?
Cruzain inh Det: 5.8%; Cruzain noTriton: 20µM*

How did CCOC(=O)CSCC(=O)N1N=C(c2cccs2)CC1c1ccc(F)cc1 (stereo unspecified) do in these assays?
Cruzain inh Det: -9.0%; Cruzain noTriton: 6.5%

What do the screens show for `O=[N+]([O-])c1ccccc1S(=O)(=O)NCCC1=CCCCC1`?
Cruzain inh Det: -0.4%; Cruzain noTriton: -1.6%

What do the screens show for `COc1ccc(S(=O)(=O)Nc2ccc3c(c2)N(C(C)=O)CCC3)cc1F`?
Cruzain inh Det: -0.7%; Cruzain noTriton: -6.5%

Results for O=C1NC(=O)/C(=C/c2ccccc2Oc2ccc(Cl)cc2)S1 ?
Cruzain inh Det: 1.7%; Cruzain noTriton: 20µM*

What do the screens show for `Cc1ccc(NC(=O)C2CCCN2S(=O)(=O)c2cccc3nsnc23)cc1Cl` (stereo unspecified)?
Cruzain inh Det: -0.3%; Cruzain noTriton: -0.6%

Results for COC(=O)c1ccc(NC(=O)CSc2nc(=O)[nH]c3c2CCCC3)cc1 ?
Cruzain inh Det: -0.4%; Cruzain noTriton: 8.5%

What do the screens show for `Cc1nn(C)cc1C1C(C#N)=C(N)N(c2cccnc2)C2=C1C(=O)CCC2` (stereo unspecified)?
Cruzain inh Det: -3.0%; Cruzain noTriton: -16.5%

Results for Cc1nc(NC(=O)c2ccccc2)sc1-c1csc(Nc2cccc(Cl)c2)n1 ?
Cruzain inh Det: 6.4%; Cruzain noTriton: 10µM*

How did CN1c2cccc3cccc(c23)N(C)C1c1cccs1 do in these assays?
Cruzain inh Det: -0.9%; Cruzain noTriton: -4.6%

Results for CCN(CC)CCCNc1oc(-c2ccc(OC)cc2)nc1C#N ?
Cruzain inh Det: -15.2%; Cruzain noTriton: -20.0%

What do the screens show for `COc1cc(C)ccc1OCCOc1cc(C)ccc1Cl`?
Cruzain inh Det: -0.7%; Cruzain noTriton: 20µM*

How did Cc1ccccc1CNC(=O)c1ccc(NC(=O)c2nsc3ccccc23)cc1 do in these assays?
Cruzain inh Det: -2.9%; Cruzain noTriton: inconclusive

Results for Cc1ccccc1NC(=O)Cn1c(=O)n(CCC(=O)NCc2ccc3c(c2)OCO3)c(=O)c2sccc21 ?
Cruzain inh Det: -3.4%; Cruzain noTriton: -9.5%

What do the screens show for `Cc1ccccc1NC(=O)/C(=C/c1ccccc1)c1ccccc1`?
Cruzain inh Det: -1.5%; Cruzain noTriton: -5.2%

Results for COCCn1c(=NC(=O)c2sc3ccccc3c2Cl)sc2cc(S(N)(=O)=O)ccc21 ?
Cruzain inh Det: -14.6%; Cruzain noTriton: 5.8%

Results for Cc1ccc(N(CC(=O)N2CCN(c3cc(C)ccc3C)CC2)S(=O)(=O)c2c(C)nn(C)c2C)cc1 ?
Cruzain inh Det: -9.5%; Cruzain noTriton: inconclusive

How did CCc1c(C)sc2c1CCN(Cc1cccc(F)c1)C2c1ccccc1 (stereo unspecified) do in these assays?
Cruzain inh Det: -9.7%; Cruzain noTriton: -5.1%

What do the screens show for `Cc1ccc(C(=O)COC(=O)CNC(=O)COc2ccccc2C)cc1C`?
Cruzain inh Det: 15.8µM*; Cruzain noTriton: inconclusive

Results for COc1nnc(-c2ccc(N3CCCCC3)c(NC(=O)c3ccccc3Cl)c2)c2ccccc12 ?
Cruzain inh Det: -5.3%; Cruzain noTriton: -4.4%

What do the screens show for `COc1ccc(Nc2nc(-c3cccs3)cs2)cc1`?
Cruzain inh Det: 0.3%; Cruzain noTriton: 15.8µM*

How did COc1ccc(/C=N/NC(N)=S)cc1OC(=O)c1ccccc1 do in these assays?
Cruzain inh Det: -28.3%; Cruzain noTriton: inconclusive

What do the screens show for `Cc1sc2nc(CN3CCCCC3)nc(Cl)c2c1C`?
Cruzain inh Det: -5.3%; Cruzain noTriton: 1.3%

How did Cc1ccc2oc(-c3ccccc3C(=O)O)cc(=O)c2c1 do in these assays?
Cruzain inh Det: -2.9%; Cruzain noTriton: -12.9%

Results for CCOC(=O)c1c(C)[nH]c(C(=O)COC(=O)CCC2CCCC2)c1C ?
Cruzain inh Det: 8.1%; Cruzain noTriton: 15.8µM*

How did Cc1ccc(Oc2ccccc2/C=C2\SC(=O)N(C)C2=O)cc1 do in these assays?
Cruzain inh Det: -3.5%; Cruzain noTriton: -17.5%

How did Cc1ccc(C)c(NC(=O)c2cc(S(=O)(=O)N3CCN(c4cccc(Cl)c4)CC3)ccc2F)c1 do in these assays?
Cruzain inh Det: 1.1%; Cruzain noTriton: 7.94µM*

What do the screens show for `COc1ccc(Nc2nc(-c3sc(N)nc3C)cs2)cc1`?
Cruzain inh Det: 15.8µM*; Cruzain noTriton: 15.8µM*

Results for CCOc1ccc(Nc2oc(-c3ccc(COc4ccc(C)cc4)o3)nc2C#N)cc1 ?
Cruzain inh Det: -4.3%; Cruzain noTriton: 3.16µM*

Results for O=C(Nc1ccc(Cl)cc1)[C@@H]1[C@@H]2C(=O)N(c3ccc4ccccc4c3)C(=O)[C@@H]2[C@H]2C=CC=NN21 ?
Cruzain inh Det: -7.2%; Cruzain noTriton: 15.8µM*

Results for COc1cc(OC)c2c(-c3cccc(-c4ccc(OC(F)(F)F)cc4)c3)cc(=O)oc2c1 ?
Cruzain inh Det: -2.5%; Cruzain noTriton: inconclusive

What do the screens show for `Nc1ccc(N2CCCCCC2)cc1`?
Cruzain inh Det: -8.6%; Cruzain noTriton: 31.6µM*

Results for CCOC(=O)c1cc(-c2ccc(N)cc2)sc1N ?
Cruzain inh Det: -16.8%; Cruzain noTriton: 31.6µM*

Results for CCOc1ccc2oc(=O)cc(CN3CCN(C(=O)c4ccc(Cl)cc4)CC3)c2c1 ?
Cruzain inh Det: -4.5%; Cruzain noTriton: 4.6%

How did Cc1ccc(C2C(=O)N(C3CCCCCC3)CC(=O)N2CCC2=CCCCC2)cc1 (stereo unspecified) do in these assays?
Cruzain inh Det: 1.0%; Cruzain noTriton: -6.0%

Results for Cc1nc2ccccn2c(=O)c1NC(=O)c1ccc(C(F)(F)F)cc1 ?
Cruzain inh Det: -2.8%; Cruzain noTriton: -14.3%

Results for CC1CCCCC1NC(=O)COC(=O)c1ccccc1NC(=O)c1ccco1 (stereo unspecified) ?
Cruzain inh Det: 2.5%; Cruzain noTriton: -0.5%

Results for O=C(NC(Cc1ccccc1)C(=O)Oc1ccc2c(C(F)(F)F)cc(=O)oc2c1)OCc1ccccc1 (stereo unspecified) ?
Cruzain inh Det: 11.2µM*; Cruzain noTriton: inconclusive

What do the screens show for `CCOc1ccccc1NC(=O)c1nc[nH]c1C(=O)Nc1ccccc1OCC`?
Cruzain inh Det: 3.1%; Cruzain noTriton: -5.4%

Results for CC12CCC(C(=O)N(CSC(=S)N/N=C\c3ccccc3O)C1=O)C2(C)C (stereo unspecified) ?
Cruzain inh Det: -19.1%; Cruzain noTriton: inconclusive

How did CC(=O)Oc1oc(-c2ccccc2)nc1C=Nc1ccccc1 do in these assays?
Cruzain inh Det: 25.1µM*; Cruzain noTriton: 25.1µM*

How did O=[N+]([O-])c1ccc(S(=O)(=O)N2CCn3cccc3C2c2ccc(Br)cc2)cc1 (stereo unspecified) do in these assays?
Cruzain inh Det: -2.9%; Cruzain noTriton: inconclusive
